Measurements: PubChem BioAssay AID1851 (National Center for Advancing Translational Sciences (NCATS), 2009)
Several values for one entry are separate records, joined by “and”; a condition that tells them apart may be missing. Equal values may be shown once. Screen size: about 16,000 compounds; about 5,700 (36%) were called active. About 24% were inconclusive and are not listed. The list shows a part of the results. Unmarked numbers belong to inactive results. Calls come from the whole dose curve; as a rule, active = well fitted curve in the direction sought with a large enough effect; inconclusive = small, poorly fitted or top-dose-only effect, or effect the other way; inactive = no such curve, though single readings can be large or run the other way.

Molecular target: Cytochrome P450 1A2 (Homo sapiens) (UniProt P05177)
Sequence (P05177 whole entry, looked up): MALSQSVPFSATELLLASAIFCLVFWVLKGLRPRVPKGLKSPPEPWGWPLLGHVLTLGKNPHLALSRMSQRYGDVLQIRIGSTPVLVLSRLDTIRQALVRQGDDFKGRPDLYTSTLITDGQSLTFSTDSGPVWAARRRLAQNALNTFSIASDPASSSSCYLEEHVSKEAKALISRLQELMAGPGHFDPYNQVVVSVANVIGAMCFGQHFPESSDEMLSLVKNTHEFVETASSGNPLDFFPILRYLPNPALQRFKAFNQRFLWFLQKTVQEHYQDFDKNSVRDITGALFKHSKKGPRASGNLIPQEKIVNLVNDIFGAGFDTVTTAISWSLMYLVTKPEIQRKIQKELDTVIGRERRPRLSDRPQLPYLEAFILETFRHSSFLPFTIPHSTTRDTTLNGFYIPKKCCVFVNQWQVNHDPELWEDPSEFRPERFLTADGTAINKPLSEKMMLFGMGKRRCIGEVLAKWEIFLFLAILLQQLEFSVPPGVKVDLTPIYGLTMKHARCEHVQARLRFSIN
Assay: Cytochrome panel assay with activity outcomes
Conditions: recombinant CYP, pro-luciferin dealkylation, luminescence, p450-cyp1a2; series mostly up to 57.1 µM
Description: The P450 gene superfamily is involved in the metabolism and clearance of xenobiotics. This assay used various human CYP P450 isozymes to measure the dealkylation of various pro-luciferin substrates to luciferin. The luciferin is then measured by luminescence after the addition of a luciferase detection reagent. Pro-luciferin substrate concentration in the assay was equal to its KM for its CYP P450 isozyme. Inhibitors and some substrates limit the production of luciferin, and decrease measured luminescence.
NCGC Assay Protocol Summary:
1, Reagent, 2 uL, Isozyme and Pro-Luciferin
2, Library compounds, 23 nl, 40 uM to 0.24 nM dilution series
3, Controls, 23 nl, Isozyme specific inhibitor
4, Reagent, 2 uL, NADPH regeneration solution
5, Incubation time, 60 min, Isozyme specific temperature
6, Reagent, 4ul, Detection reagent
7, Incubation time, 20 min, Isozyme specific temperature
8, Detection, 1 sec, ViewLux luminescent read
The luciferase-based P450-GloTM Screening Systems were obtained from Promega (Madison, WI) for CYP 1A2 (V9770), CYP 2C9 (V9790), CYP2 C19 (V9880), CYP 2D6 (V9890), and CYP 3A4 Luciferin-PPXE (V9910) and were adapted for 1,536-well microplates and an automated protocol. The control compounds furafylline for 1A2 (F124), sulfaphenazole for CYP 2C9 (S0758), ketoconazole for CYP 2C19 (K1003), quinidine for 2D6 (Q3625), and ketoconazole for 3A4 (K1003) were purchased from Sigma Aldrich (St. Louis, MO). Recombinant P450 enzymes were obtained from baculovirus constructs expressed in insect cells (BD/Gentest).
Medium-binding white solid Kalypsys plates used. Mixtures kept on ice. 1A2: 10 nM 1A2, 100 uM Luc-ME, 100 mM KPO4; 2C9: 10 nM 2C9, 100 uM Luc-H, 25 mM KPO4; 2C19: 5 nM 2C19, 10 uM Luc-H EGE, 50 mM KPO4; 2D6: 5 nM 2D6, 30 uM Luc-ME EGE, 100 mM KPO4; 3A4: 10 nM, 25 uM Luc-PPXE. All amounts are reflected in their final concentration, working concentration is 2x.
NADPH regeneration solution: 1.3 mM NADP+, 3.3 mM glucose-6-phosphate, 3.3 mM MgCl2, 0.4 U/mL glucose-6-phosphate dehydrogenase for all isozymes, 200 mM KPO4 for 3A4. Mixture prepared at RT but kept on ice during automated run.
RT incubation in auxilliary plate hotel for 1A2, 2D6, and 3A4; 37C for 2C9 and 2C19.
Keywords: P450, CYP1A2, CYP2C19, CYP2C9, CYP2D6, CYP3A4, Luciferase, MLSMR, MLSCN, NIH Roadmap, qHTS, NCGC
% is set by controls: 0 for no effect and ±100 for the full control effect.

Compound	AC50	activity, negative = inhibition
CC(=O)NCCc1c[nH]c2ccccc12	15.8 µM (active)	
c1ccc2c(c1)OC[C@@H](C1=NCCN1)O2	inactive	
CCNC[C@H](O)c1cccc(O)c1	inactive	
C[C@H](CC(C#N)(c1ccccc1)c1ccccc1)N1CCCCC1		7.09% [at 2.29 µM]
c1ccc2nc(N3CCNCC3)ccc2c1	1.58 µM (active) and 1.26 µM (active) and 251 nM (active)	
Cc1cc(NC(=O)CCC(=O)N2CCC3(CC2)OCCO3)no1	inactive	
O=c1ccc2[nH]cc(C3=CCNCC3)c2[nH]1	inactive	
N[C@@H]1C[C@H]1c1ccccc1	15.8 µM (active)	
CC(=NCc1ccco1)c1c(O)n(-c2ccccc2)c(=O)[nH]c1=O	22.4 µM (active)	
O=C(O)CS(=O)(=O)C(c1ccccc1)c1ccccc1		-15.7% [at 2.29 µM]
c1csc(CN2CCC3(CCNCC3)CC2)n1	inactive	
N#C/C(=C\c1ccc(O)c(O)c1)C(N)=S	12.6 µM (active) and 6.31 µM (active)	
CN1C(=O)c2ccccc2Sc2ccc(C(=O)N3CCC4(CC3)OCCO4)cc21	inactive	
CCC[C@@H]1CC2=CC(=O)CC[C@]2(C)[C@@H]2CC[C@@]3(C)[C@H](CC[C@]3(O)CCC(=O)O)[C@H]12	inactive	
CC(C)COC(=O)OCN1C(=O)CN(CCN2CC(=O)N(COC(=O)OCC(C)C)C(=O)C2)CC1=O	inactive	
NC(N)=NS(=O)(=O)c1ccc(N)cc1	inactive	
C[C@]12CC[C@@H]3[C@H](CCC4=CC(=O)CC[C@]43C)[C@]1(O)CC[C@@]2(O)C(=O)CO		4.85% [at 2.29 µM]
CCOC(=O)C1=C(C)OC(N)=C(C#N)C12C(=O)N(C)c1ccccc12 (stereo not given)	inactive	
C[N+]1([O-])[C@@H]2CC[C@H]1CC(OC(=O)[C@@H](CO)c1ccccc1)C2 (stereo not given in full)	inactive	
Cc1nccc2c1[nH]c1ccccc12	1.26 µM (active) and 631 nM (active)	
C[C@H]1CC[C@@]2(NC1)O[C@@H]1C[C@H]3[C@@H]4CC[C@@H]5C[C@@H](O)CC[C@@]5(C)[C@@H]4CC[C@]3(C)[C@@H]1[C@@H]2C	inactive	
COC(=O)N1CCN(C(=O)Cc2ccc(Cl)c(Cl)c2)[C@H](CN2CCCC2)C1	inactive	
Clc1ccccc1-c1cncnc1NCCc1cnc[nH]1	1.58 µM (active)	

Compound	AC50	activity, negative = inhibition
c1csc(CN2CCCC3(CCNCC3)C2)n1	inactive	
C[N+]1(C)CCO[C@](O)(c2ccc(-c3ccc([C@]4(O)C[N+](C)(C)CCO4)cc3)cc2)C1		-2.4% [at 25.6 µM]
OC1(c2ccc(Cl)cc2)CCN(Cc2c[nH]c3ccccc23)CC1	31.6 µM (active)	
CC(C)[C@@H](C)/C=C\[C@@H](C)[C@@H]1CC[C@H]2C3=CC=C4C[C@@H](O)CC[C@]4(C)[C@H]3CC[C@]21C		-8.17% [at 11.4 µM]
CC1=C(O)C(=O)[C@H]2O[C@@H]2C1=O	inactive	
C=C[C@]12CN(C)[C@H]3C1[C@@]1(C(=O)Nc4ccccc41)[C@H]1C[C@H]2[C@H]3CO1	inactive	
N#CC(C#N)=Cc1ccc(O)c(O)c1	5.01 µM (active)	
COC(=O)[C@H](N)CCCN=C(N)N[N+](=O)[O-]	inactive	
C=C1CC[C@H](O)C/C1=C/C=C1\CCC[C@]2(C)[C@H]1CC[C@H]2[C@@H](C)CCCC(C)C	inactive	
O=C(Oc1ccccc1)N1CCC2(CC1)CN(C(c1ccccc1)c1ccccc1)C2	inactive	
c1cc(CN2CC3(CCNCC3)C2)ccn1	inactive	
CC(=O)O[C@H]1CC[C@@]2(C)C(=CC[C@@H]3[C@H]2CC[C@]2(C)C(=O)CC[C@H]32)C1	inactive	
CO[C@@H]1CC=C2CCN3CCC4=C(CC(=O)OC4)[C@]23C1	inactive	
C[C@H](N)[C@H](O)c1ccc(O)c(O)c1	inactive	
C=CCN1C(=O)c2ccccc2Sc2ccc(C(=O)N3CCC4(CC3)OCCO4)cc21	inactive	
CC(=O)[C@@H]1CC[C@@H]2[C@@H]3CCC4=CC(=O)CC[C@@]4(C)[C@H]3CC[C@]21C		-7.19% [at 25.6 µM]
COc1cc(C=C(C#N)C#N)cc(O)c1O	12.6 µM (active)	
Clc1cnc(Oc2ccc(Oc3ncc(Cl)cc3Cl)cc2)c(Cl)c1	inactive	
ClCCNc1nc2ccc(Cl)cc2[nH]1	3.55 µM (active)	
C=C1[C@@H](O)C2C=CC[C@H](C)C(=O)[C@@](C)(O)C=C[C@@H](OC(C)=O)[C@@]23C(=O)N[C@H](Cc2ccccc2)[C@@H]3[C@@H]1C (stereo not given in full)	inactive	
c1cc(CN2CCCC3(CCNCC3)C2)ccn1	inactive	
COC(=O)[C@H]1[C@@H](c2ccccc2)[C@@]2(c3ccccc3)Oc3ccccc3[C@@]1(O)[C@@H]2O		4.61% [at 11.4 µM]
C[N+]1(C)C2CC(OC(=O)C(CO)c3ccccc3)CC1[C@@H]1O[C@H]21 (stereo not given in full)	inactive	

Compound	AC50	activity, negative = inhibition
Nc1nc2ccc(Cl)cc2c2nc(-c3ccco3)nn12	0.0631 µM (active)	
COc1ccc(OC)c([C@H](O)[C@H](C)N)c1	inactive	
CCCN1CCC[C@@H]2Cc3nc(N)ncc3C[C@H]21	inactive	
COC(=O)[C@H]1C(=O)c2ccccc2O[C@@](C(=O)OC)(c2ccccc2)[C@@H]1c1ccccc1		6.39% [at 11.4 µM]
CCC1=C(C[C@H]2NCCc3cc(OC)c(OC)cc32)C[C@H]2c3ccccc3CCN2C1		-6.07% [at 11.4 µM]
C[C@]12CC[C@H](O)C[C@@H]1CC[C@H]1[C@H]2CC[C@]2(C)C(=O)CC[C@@H]12	inactive	
C=C[C@H]1CN2CC[C@@H]1C[C@H]2[C@@H](O)c1ccnc2ccccc12	inactive	
CCC1(C)CC(=O)NC(=O)C1	inactive	
O=[N+]([O-])c1cc([As](=O)(O)O)ccc1O		-2.41% [at 25.6 µM]
C[N+]1(C)[C@@H]2CC[C@H]1CC(OC(=O)[C@@H](CO)c1ccccc1)C2 (stereo not given in full)	inactive	
CC[N@+]1(C)CCC[C@@H](OC(=O)C(O)(c2ccccc2)c2ccccc2)C1		2.32% [at 25.6 µM]
C=C(CC1(C(C)NP(=O)(c2ccccc2)c2ccccc2)CC1)c1ccccc1 (stereo not given)	15.8 µM (active)	
c1csc(CN2CC[C@@]3(CCCNC3)C2)n1	inactive	
COc1ccc2[nH]cc(CCN)c2c1	1.58 µM (active)	
Clc1cccc(N2CCNCC2)c1	15.8 µM (active)	
CNCC/C=C\c1cccnc1	inactive	
Cc1ccc(NC(=[OH+])c2cc3ccccc3cc2O)c(C)c1.Cc1ccc(NC(=[OH+])c2cc3ccccc3cc2O)c(C)c1.[Ni]	0.251 µM (active)	
Cc1cc(OCC(=O)OC(C)C)c2c3c(c(=O)oc2c1)CCCC3	3.55 µM (active)	
C=C1C/C(=C\C)C(=O)O[C@@H]2CCN3CC=C(COC(=O)[C@@]1(C)O)[C@H]23		-3.75% [at 25.6 µM]
NCC[C@H](O)C(=O)N[C@H]1C[C@@H](N)[C@@H](O[C@H]2O[C@@H](CN)[C@@H](O)[C@@H](O)[C@@H]2N)[C@@H](O[C@H]2O[C@@H](CO)[C@@H](O)[C@@H]2O)[C@@H]1O	inactive	
C[C@@]12C(=O)OC(=O)[C@@]1(C)[C@H]1CC[C@@H]2O1	inactive	
COCCCN1Cc2ccccc2C1=N	inactive	
COCOc1ccc(Br)cc1C(=O)/C=C\c1ccc2c(c1)OCO2		-3.01% [at 11.4 µM]

Compound	AC50	activity, negative = inhibition
NO	inactive	
N[C@@H](CSC1c2ccccc2-c2ccccc21)C(=O)O	2.51 µM (active)	
NCCc1c[nH]c2ccc(OC(=O)C(=O)O)cc12	2.51 µM (active)	
CC(C)[C@]1(O)[C@@H](OC(=O)c2ccc[nH]2)[C@]2(O)[C@@]3(C)C[C@@]4(O)O[C@@]5([C@H](O)[C@@H](C)CC[C@]35O)[C@]2(O)[C@]41C		-17.2% [at 2.29 µM]
N[C@H]1C[C@H]1c1ccccc1	5.01 µM (active)	
O=C(Nc1ccc(Cl)cc1)Nc1nccs1	0.141 µM (active)	
C[C@@]12CC[C@H]3[C@@H](CCC4=C(O)C(=O)CC[C@]43C)[C@H]1CCC2=O	inactive	
CN(C)C(=O)Oc1ccc[n+](C)c1	inactive	
c1ccc(CN2CC[C@@]3(CCCNC3)C2)cc1	inactive	
C=C(C)[C@H]1CC[C@]2(CO)CC[C@]3(C)[C@@H](CC[C@H]4[C@@]5(C)CC[C@@H](O)C(C)(C)[C@@H]5CC[C@@]43C)[C@H]12		-6.53% [at 25.6 µM]
CC[C@H]1CN2CC[C@@H]1C[C@H]2[C@@H](O)c1ccnc2ccc(OC)cc12	inactive	
CCCCCCCCCOc1ccc2[nH]cc(CCN)c2c1	0.0398 µM (active)	
c1ccc(N2CCC3(CCNCC3)CC2)nc1	inactive	
CN1CCCC2(CCN(C(=O)c3csnn3)CC2)C1	inactive	
CC(=O)OC1N=C(c2ccccc2)c2cc(Br)ccc2N(C)C1=O (stereo not given)	inactive	
CN(C)C(=O)Oc1cc(OC(=O)N(C)C)cc([C@@H](O)CNC(C)(C)C)c1		-3.04% [at 25.6 µM]
CCCc1nc2ccccc2c(=O)n1-c1ccc(OC)cc1	12.6 µM (active)	
O=P(O)(O)C(Cl)(Cl)P(=O)(O)O	inactive	
c1cc2cc(c1)C[n+]1ccc(c3ccccc31)NCc1ccc(cc1)CNc1cc[n+](c3ccccc13)C2	inactive	
O=c1c2ccccc2nc(N2CCCC2)n1-c1ccc(Cl)cc1	5.01 µM (active)	
O=C(c1cc(=O)[nH]c2ccc(Br)cc12)N1CCC2(CC1)OCCO2	inactive	
